Compounds without any hit were thinned out: in the full panel of roughly 83,000, 20% have a hit.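 Assay: single dose, 48 h. Readout: percent growth (0 = no net growth; negative = cell death). Active: <10.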 Calls of active or inactive are those of the source.

For this assay, the system named is MDA-MB-468 breast. Briefly: NCI-60 one-dose screen, 48 h (100 = growth as untreated, 0 = no growth, -100 = all killed). As to conditions: 10 µM.
Take `CCCS(=O)(=O)c1oc(-c2ccc(F)cc2)nc1S(=O)(=O)c1ccc(F)cc1`: the growth was -91.4% (active).

Regarding `CC(C)CCSc1nc(NC2CC2)c(C#N)c(-c2ccc(C(C)C)cc2)n1`, the growth was 106% (inactive). With `Cc1ccc(-c2nc3ccc(C(=O)N=Nc4c(O)[nH]c5ccc([N+](=O)[O-])cc45)cc3[nH]2)cc1`, the growth was 59% (inactive).

For the origin of these results see PubChem BioAssay (NCI).
